From the supplement of paper PMC10849652
Targets with a hit are over-represented here; the source holds about 8,800 in all. About 0.5% of all pairs of compound and target were hits. A number with no mark means an inactive call.

Legend:
Assay in all cases: log2 fold change, soluble protein after heating vs DMSO (PISA); higher = thermal stabilisation; K562 lysate, 10 uM; active = over 0.2 and 3.5 SD of the protein, either way, in both replicates (recomputed)
vemurafenib = compound: CCCS(=O)(=O)Nc1ccc(F)c(C(=O)c2c[nH]c3ncc(-c4ccc(Cl)cc4)cc23)c1F [vemurafenib]
How it was run: (§1)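 To prepare the extract, K562 pellets were dounce-homogenised in PBS pH 7.4 with 1 mM MgCl2, giving crude material at 1 mg/mL protein. This was treated with 10 μM compound for 30 min, then heated in aliquots for 3 min over 48°C-58°C before pooling and addition of NP-40 to 0.5% at 4°C. Centrifugation at 21,000xg for 90 min left soluble protein in the supernatant, which TMTpro 16plex LC-MS/MS quantified with equalised channel sums. Results are log-two fold changes in thermal stability compared with solvent controls, from duplicates.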

[1] = compound: CCCS(=O)(=O)Nc1ccc(F)c(C(=O)c2c[nH]c3ncc(Cl)cc23)c1F
How it was run: as §1

barasertib = compound: CCN(CCCOc1ccc2c(Nc3cc(CC(=O)Nc4cccc(F)c4)[nH]n3)ncnc2c1)CCOP(=O)(O)O [barasertib]
How it was run: as §1

[2] = compound: CC[C@@H]1C(=O)N(C)c2cnc(Nc3ccc(C(=O)NC4CCN(C)CC4)cc3OC)nc2N1C1CCCC1
How it was run: as §1

volasertib = compound: CC[C@@H]1C(=O)N(C)c2cnc(Nc3ccc(C(=O)N[C@H]4CC[C@H](N5CCN(CC6CC6)CC5)CC4)cc3OC)nc2N1C(C)C [volasertib]
How it was run: as §1

[3] = compound: CCn1c(C(=O)N(C2CC2)C2CC2)cc2c3c(ncn3C)c(Nc3cc(C)n(C)n3)nc21
How it was run: as §1

[4] = compound: CCn1cc(-c2ccnc3[nH]c(-c4cccc(CN(C)C)c4)cc23)c(-c2ccc(NC(=O)N(C)C)cc2)n1
How it was run: as §1

[5] = compound: CN1CCC(CNc2ccc3ncc(-c4cccc(OC(F)(F)F)c4)n3n2)CC1
How it was run: as §1

saracatinib = compound: CN1CCN(CCOc2cc(OC3CCOCC3)c3c(Nc4c(Cl)ccc5c4OCO5)ncnc3c2)CC1 [saracatinib]
How it was run: as §1

sotrastaurin = compound: CN1CCN(c2nc(C3=C(c4c[nH]c5ccccc45)C(=O)NC3=O)c3ccccc3n2)CC1 [sotrastaurin]
How it was run: as §1

UniProt P51790, sequence (P51790 whole entry, looked up): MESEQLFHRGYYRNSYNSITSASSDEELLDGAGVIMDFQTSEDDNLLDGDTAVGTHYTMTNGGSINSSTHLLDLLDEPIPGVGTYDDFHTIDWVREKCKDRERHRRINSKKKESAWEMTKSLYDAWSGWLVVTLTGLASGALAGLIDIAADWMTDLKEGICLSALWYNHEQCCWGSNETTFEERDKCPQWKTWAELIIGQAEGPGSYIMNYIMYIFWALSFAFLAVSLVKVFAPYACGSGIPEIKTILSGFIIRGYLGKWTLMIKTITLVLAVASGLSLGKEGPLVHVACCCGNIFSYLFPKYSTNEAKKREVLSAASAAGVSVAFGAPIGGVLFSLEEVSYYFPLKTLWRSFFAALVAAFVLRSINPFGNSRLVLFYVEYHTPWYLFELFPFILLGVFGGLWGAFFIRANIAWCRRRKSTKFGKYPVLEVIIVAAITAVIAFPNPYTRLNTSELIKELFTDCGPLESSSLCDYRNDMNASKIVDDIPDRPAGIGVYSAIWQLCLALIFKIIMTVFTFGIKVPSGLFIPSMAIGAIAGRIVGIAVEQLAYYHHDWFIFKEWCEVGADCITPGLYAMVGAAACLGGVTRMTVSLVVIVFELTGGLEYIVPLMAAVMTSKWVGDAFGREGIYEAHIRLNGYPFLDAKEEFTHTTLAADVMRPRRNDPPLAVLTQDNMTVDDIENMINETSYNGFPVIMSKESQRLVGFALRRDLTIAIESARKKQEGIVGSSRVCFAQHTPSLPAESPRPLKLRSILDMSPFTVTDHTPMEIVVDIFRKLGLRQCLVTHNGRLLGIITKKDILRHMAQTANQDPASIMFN
UniProt P14868, sequence (P14868 whole entry, looked up): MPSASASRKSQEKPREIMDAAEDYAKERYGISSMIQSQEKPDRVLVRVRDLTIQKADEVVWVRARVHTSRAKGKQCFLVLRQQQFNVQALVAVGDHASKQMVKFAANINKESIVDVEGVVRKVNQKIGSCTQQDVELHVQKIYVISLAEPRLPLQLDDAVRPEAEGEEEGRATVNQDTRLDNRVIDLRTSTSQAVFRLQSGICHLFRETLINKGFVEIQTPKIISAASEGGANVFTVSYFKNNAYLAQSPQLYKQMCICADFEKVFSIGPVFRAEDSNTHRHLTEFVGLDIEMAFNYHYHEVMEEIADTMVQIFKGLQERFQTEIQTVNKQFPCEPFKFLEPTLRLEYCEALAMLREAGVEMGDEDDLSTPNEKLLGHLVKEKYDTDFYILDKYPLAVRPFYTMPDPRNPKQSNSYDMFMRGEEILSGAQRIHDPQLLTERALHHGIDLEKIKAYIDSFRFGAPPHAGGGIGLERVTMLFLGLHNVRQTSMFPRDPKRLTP
UniProt Q96LJ7, sequence (Q96LJ7 whole entry, looked up): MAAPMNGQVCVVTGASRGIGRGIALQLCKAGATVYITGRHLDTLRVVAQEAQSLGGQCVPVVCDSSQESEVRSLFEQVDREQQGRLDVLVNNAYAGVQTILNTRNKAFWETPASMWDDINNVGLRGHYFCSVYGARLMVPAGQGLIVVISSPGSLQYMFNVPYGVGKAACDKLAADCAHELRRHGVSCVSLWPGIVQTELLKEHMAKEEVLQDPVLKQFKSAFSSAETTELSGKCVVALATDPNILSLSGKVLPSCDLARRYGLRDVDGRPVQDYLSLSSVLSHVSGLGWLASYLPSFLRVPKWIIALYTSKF
UniProt Q96MX0, sequence (Q96MX0 whole entry, looked up): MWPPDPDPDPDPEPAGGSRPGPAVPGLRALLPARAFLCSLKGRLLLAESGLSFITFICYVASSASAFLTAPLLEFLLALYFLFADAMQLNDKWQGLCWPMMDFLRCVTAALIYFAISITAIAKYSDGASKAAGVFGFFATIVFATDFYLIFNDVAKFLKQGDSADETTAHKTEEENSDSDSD
UniProt Q96DG6, sequence (Q96DG6 whole entry, looked up): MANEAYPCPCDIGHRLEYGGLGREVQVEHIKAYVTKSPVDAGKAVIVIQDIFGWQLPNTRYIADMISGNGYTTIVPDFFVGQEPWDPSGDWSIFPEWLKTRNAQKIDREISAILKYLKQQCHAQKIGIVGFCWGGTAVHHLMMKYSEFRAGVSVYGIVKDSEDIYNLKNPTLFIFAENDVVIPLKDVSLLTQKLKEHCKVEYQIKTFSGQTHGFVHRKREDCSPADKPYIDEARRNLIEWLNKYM
UniProt O95628, sequence (O95628 whole entry, looked up): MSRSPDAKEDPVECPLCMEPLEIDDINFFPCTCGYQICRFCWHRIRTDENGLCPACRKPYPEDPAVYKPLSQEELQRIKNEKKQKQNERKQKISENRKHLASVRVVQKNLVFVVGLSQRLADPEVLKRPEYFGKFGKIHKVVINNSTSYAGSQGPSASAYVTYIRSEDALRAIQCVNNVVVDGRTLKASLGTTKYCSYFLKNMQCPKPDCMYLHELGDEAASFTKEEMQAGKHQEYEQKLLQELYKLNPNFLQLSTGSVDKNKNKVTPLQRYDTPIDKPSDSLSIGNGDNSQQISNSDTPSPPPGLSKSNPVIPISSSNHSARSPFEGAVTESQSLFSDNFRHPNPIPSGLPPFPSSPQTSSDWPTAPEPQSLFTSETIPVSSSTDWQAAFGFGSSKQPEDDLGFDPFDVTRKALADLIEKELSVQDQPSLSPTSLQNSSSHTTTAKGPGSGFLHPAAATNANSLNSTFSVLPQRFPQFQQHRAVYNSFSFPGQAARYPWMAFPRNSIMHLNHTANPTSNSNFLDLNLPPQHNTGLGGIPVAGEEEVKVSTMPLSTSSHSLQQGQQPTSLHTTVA
UniProt Q13217, sequence (Q13217 whole entry, looked up): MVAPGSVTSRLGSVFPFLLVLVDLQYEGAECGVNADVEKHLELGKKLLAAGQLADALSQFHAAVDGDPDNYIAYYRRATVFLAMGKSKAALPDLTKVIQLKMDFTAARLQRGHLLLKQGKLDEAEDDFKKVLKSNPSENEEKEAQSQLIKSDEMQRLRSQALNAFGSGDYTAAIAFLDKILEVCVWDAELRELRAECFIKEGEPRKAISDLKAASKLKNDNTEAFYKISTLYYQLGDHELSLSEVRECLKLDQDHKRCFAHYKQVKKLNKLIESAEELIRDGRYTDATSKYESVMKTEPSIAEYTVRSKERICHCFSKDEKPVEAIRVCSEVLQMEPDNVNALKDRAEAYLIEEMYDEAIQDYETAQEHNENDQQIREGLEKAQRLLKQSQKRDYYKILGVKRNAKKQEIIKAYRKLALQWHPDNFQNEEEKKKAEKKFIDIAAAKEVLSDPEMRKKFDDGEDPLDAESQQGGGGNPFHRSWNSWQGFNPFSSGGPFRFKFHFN
UniProt Q96KP4, sequence (Q96KP4 whole entry, looked up): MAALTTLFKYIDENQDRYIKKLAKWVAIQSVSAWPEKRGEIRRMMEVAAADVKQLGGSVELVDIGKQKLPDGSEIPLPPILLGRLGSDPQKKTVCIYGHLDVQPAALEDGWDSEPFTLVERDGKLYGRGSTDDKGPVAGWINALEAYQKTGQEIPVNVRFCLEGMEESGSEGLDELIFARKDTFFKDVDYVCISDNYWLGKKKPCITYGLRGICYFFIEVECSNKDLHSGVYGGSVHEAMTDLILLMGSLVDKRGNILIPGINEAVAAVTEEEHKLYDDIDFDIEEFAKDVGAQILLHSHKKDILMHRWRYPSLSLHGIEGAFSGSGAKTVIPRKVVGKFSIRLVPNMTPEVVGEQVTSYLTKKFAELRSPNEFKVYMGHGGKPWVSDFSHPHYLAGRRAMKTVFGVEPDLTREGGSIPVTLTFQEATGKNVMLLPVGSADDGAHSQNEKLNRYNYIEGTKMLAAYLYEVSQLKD
UniProt Q8WYA6, sequence (Q8WYA6 whole entry, looked up): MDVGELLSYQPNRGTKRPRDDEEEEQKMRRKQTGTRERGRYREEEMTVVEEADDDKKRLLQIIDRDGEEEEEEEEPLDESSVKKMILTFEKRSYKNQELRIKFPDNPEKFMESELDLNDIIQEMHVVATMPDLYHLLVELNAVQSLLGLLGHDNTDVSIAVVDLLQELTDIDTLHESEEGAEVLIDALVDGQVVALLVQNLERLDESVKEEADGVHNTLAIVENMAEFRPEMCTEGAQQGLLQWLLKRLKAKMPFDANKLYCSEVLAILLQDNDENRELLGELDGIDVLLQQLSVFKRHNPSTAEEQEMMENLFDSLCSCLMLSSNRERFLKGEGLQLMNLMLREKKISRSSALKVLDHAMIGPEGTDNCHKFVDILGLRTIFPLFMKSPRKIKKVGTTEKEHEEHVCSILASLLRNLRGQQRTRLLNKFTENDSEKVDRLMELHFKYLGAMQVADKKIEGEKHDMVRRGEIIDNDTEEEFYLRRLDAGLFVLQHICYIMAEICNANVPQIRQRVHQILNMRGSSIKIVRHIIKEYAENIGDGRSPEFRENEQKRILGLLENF
UniProt P06732, sequence (P06732 whole entry, looked up): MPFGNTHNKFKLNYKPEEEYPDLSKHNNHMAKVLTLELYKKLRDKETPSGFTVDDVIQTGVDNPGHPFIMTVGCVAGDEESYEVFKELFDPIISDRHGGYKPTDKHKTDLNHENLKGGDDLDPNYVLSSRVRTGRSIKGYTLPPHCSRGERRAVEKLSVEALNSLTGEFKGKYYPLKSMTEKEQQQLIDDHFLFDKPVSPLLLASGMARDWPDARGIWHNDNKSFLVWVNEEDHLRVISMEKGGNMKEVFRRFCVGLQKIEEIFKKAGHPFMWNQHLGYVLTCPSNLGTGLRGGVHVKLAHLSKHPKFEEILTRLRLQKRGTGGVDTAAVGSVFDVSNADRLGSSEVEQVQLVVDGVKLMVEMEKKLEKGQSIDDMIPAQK
UniProt P68400, sequence (P68400 whole entry, looked up): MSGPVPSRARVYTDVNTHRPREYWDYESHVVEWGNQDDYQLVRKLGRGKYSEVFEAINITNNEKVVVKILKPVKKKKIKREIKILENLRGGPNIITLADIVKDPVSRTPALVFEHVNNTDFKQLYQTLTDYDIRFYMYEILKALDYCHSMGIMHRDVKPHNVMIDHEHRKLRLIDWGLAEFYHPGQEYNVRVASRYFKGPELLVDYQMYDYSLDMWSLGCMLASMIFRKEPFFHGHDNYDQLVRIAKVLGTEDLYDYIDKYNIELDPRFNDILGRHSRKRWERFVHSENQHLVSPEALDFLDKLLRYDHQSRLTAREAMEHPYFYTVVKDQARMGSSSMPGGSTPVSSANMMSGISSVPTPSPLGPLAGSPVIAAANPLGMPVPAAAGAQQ

Row | Target | log2 fold change (vemurafenib) | log2 fold change [1] | log2 fold change (barasertib) | log2 fold change [2] | log2 fold change (volasertib) | log2 fold change [3] | log2 fold change [4] | log2 fold change [5] | log2 fold change (saracatinib) | log2 fold change (sotrastaurin)
1 | CLCN3 (UniProt P51790) | -0.096 | -0.076 | 0.014 | -0.178 | -0.025 | 0.034 | 0.009 | 0.004 | 0.01 | -0.017
2 | DNAJC3 (UniProt Q13217) | -0.016 | 0.009 | 0.006 | 0.023 | -0.004 | 0.082 | 0.016 | -0.076 | 0.008 | -0.109
3 | CMTM3 (UniProt Q96MX0) | 0.053 | -0.014 | -0.04 | -0.089 | 0.014 | 0.03 | 0.053 | -0.055 | 0.012 | -0.005
4 | CHORDC1 (UniProt Q9UHD1) | 0.017 | -0.003 | -0.029 | 0.009 | 0.02 | 0.002 | 0.288 (active) | -0.003 | -0.006 | -0.036
5 | CLCN3 isoform 2 (UniProt P51790) | -0.015 | 0.052 | -0.004 | 0.003 | -0.022 | -0.024 | -0.039 | 0.013 | -0.018 | 0.054
6 | CNP (UniProt P09543) | 0.005 | -0.011 | 0.003 | -0.097 | -0.022 | 0.019 | -0.023 | -0.028 | 0.01 | -0.008
7 | CKM (UniProt P06732) | 0.072 | -0.018 | -0.018 | 0.086 | -0.084 | -0.039 | -0.574 (active) | 0.17 | -0.014 | 0.086
8 | CSNK2A1 (UniProt P68400) | -0.124 | 0.017 | -0.025 | -0.057 | -0.039 | 0.006 | -0.009 | 0.165 | -0.028 | 0.019
9 | CTNNBL1 (UniProt Q8WYA6) | 0.004 | 0.016 | 0.005 | -0.042 | -0.041 | -0.16 | -0.013 | -0.091 | 0.023 | 0.015
10 | COG2 (UniProt Q14746) | 0.023 | 0.012 | 0.077 | -0.052 | -0.088 | 0.106 | 0.032 | -0.093 | 0.002 | 0.037
11 | DARS (UniProt P14868) | 0.02 | 0.021 | 0.021 | -0.099 | -0.043 | 0.062 | 0.026 | -0.012 | 0.018 | 0.011
12 | CNDP2 (UniProt Q96KP4) | 0.01 | 0.023 | -0.01 | 0.11 | 0.041 | -0.032 | -0.343 (active) | 0.278 (active) | 0.01 | 0.013
13 | CNOT4 isoform 9 (UniProt O95628) | 0.027 | 0.014 | -0.195 | 0.028 | -0.03 | 0.015 | -1.23 (active) | 0.22 | 0.1 | 0.075
14 | CMBL (UniProt Q96DG6) | -0.053 | -0.027 | -0.026 | 0.081 | 0.183 | 0.004 | -0.174 | 0.129 | -0.016 | -0.015
15 | DHRS1 (UniProt Q96LJ7) | 0.436 | 0.187 | 0.053 | -0.045 | 0.012 | -0.029 | -0.042 | -0.05 | 0.001 | 0.026
